# Assay outcomes from PubChem BioAssay.
# Lamin A splicing: modulators of lamin A splicing | HeLa LMNA splicing GFP/RFP minigene ratio, 48 h | Potency, µM (titrated, usually from 46.1 µM), for inactives: at the top dose ratio change, negative = inhibition, hits mostly inhibitors | hit rate 0.01% among 200,000; active = well fitted inhibition curve with a large enough effect in the signal ratio, with a control signal flat, not every such curve was filed as active; inconclusive = small, poorly fitted or top-dose-only effect, or effect the other way, or a change in a side signal; the % refers to the signal ratio; also: % is scaled to controls: 0 for no effect and ±100 for the full control effect
#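 S3 HeLa stable clones carrying a lamin A-EGFP splicing minigene plus DsRed2 were seeded at 600 cells/well in Opti-MEM with 2% FBS, pin-dosed and incubated 48 h at 37°C. Acumen cytometry (488 nm) gave the GFP/RFP total-intensity ratio.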
# HTT cytoprotect: cytoprotection in Huntington HTT-Q103 PC12 cell model; PC12 HTT-Q103 induced, cytoprotection, ATP luminescence, 40 h; Potency, µM (top dose mostly 56.4 µM), for inactives: cytoprotection (ATP increase), actives largely listed as activators; hit rate 0.14% among 230,000; active = well fitted curve in the direction sought with a large enough effect; inconclusive = small, poorly fitted or top-dose-only effect, or another doubt; inactive = no such curve, though single readings can be large; an effect the other way counts as inactive or inconclusive; also: % of control where 0% means no effect; nearly all actives have a fitted effect of over 45% in size
#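 Readout: ATPlite luminescence (ATP level). Model: stable PC12, inducible Htt exon1 Q103-GFP. Inducer: tebufenozide, 100 nM final. Compounds: dose series. No G418 in medium.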
# HttQ103 aggreg: mutant huntingtin aggregation inhibition; PC12 HttQ103-GFP aggregates, Acumen cytometry, 40 h; Potency, µM (doses to about 46.1 µM), without a hit: at the top dose activity change, negative = inhibition, most hits filed as inhibitors; hit rate 1.1% among 220,000; AID 1688; active = well fitted curve in the direction sought with a large enough effect; inconclusive = small, poorly fitted or top-dose-only effect, or another doubt; inactive = no such curve, though single readings can be large; an effect the other way counts as inactive or inconclusive; also: % is scaled to controls: 0 for no effect and ±100 for the full control effect; nearly all actives have a fitted effect of over 60% in size
#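 Read-out: GFP aggregate count by laser scanning cytometer (488 nm excitation, 500-530 nm emission, 1–25 µm objects >6 SD above background). Cells: PC12, inducible HTTex1-Q103-GFP, 100 nM tebufenozide; compounds titrated.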
# JMJD2E inh: inhibitors of human JMJD2E histone demethylase. B2RXH2. JMJD2E catalytic domain, FDH-coupled NADH fluorescence (FDH is formaldehyde dehydrogenase). Potency, µM (highest dose often 57.1 µM), without a hit: top-dose activity change, negative = inhibition, usual class: inhibitors. hit rate 1.6% among 230,000. AID 2147;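 also: 0% = wells with enzyme and -100% = buffer wells without enzyme; nearly all actives have a fitted effect of over 50% in size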
# Target sequence (B2RXH2 1-337 limits assumed): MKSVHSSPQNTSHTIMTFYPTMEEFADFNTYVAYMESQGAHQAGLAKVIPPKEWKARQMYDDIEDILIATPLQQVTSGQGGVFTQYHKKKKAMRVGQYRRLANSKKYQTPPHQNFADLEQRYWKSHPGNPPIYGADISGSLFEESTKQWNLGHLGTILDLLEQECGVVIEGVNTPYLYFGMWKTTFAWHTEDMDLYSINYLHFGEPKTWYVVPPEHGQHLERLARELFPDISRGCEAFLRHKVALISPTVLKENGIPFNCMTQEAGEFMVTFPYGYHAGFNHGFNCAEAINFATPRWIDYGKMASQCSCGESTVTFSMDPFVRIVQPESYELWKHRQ
# ALDH1A1 block: inhibitors of human aldehyde dehydrogenase 1A1; AID 1030; P00352; Potency, µM (top dose mostly 75.3 µM), inactives show at the highest dose activity, negative = inhibition, most hits filed as inhibitors; Purified ALDH1A1, NADH fluorescence, propionaldehyde substrate; hit rate 7.3% among 220,000;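 also: plate controls were no enzyme wells and a reference inhibitor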
# Target sequence (P00352 whole entry, looked up): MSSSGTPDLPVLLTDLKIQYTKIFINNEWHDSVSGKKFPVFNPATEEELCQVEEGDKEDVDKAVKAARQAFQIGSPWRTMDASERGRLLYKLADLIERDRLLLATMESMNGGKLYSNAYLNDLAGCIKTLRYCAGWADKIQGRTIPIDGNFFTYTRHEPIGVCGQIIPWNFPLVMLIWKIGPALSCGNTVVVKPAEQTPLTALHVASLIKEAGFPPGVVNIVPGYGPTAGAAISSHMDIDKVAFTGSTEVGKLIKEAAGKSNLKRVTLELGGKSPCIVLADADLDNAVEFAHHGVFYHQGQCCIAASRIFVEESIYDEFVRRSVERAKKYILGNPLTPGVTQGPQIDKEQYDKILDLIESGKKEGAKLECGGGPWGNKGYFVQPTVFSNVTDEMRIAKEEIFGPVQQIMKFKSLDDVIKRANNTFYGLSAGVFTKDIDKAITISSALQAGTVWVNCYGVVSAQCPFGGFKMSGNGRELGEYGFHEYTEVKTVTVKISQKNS
# HPGD inh: HPGD (human) dehydrogenase inhibition; P15428; purified HPGD, NADH fluorescence kinetic, PGE2 substrate; Potency, µM, inactives show at the highest dose activity change, negative = inhibition, hits mostly inhibitors; hit rate 4.3% among 150,000; also: % is scaled to controls: 0 for no effect and ±100 for the full control effect
#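 NADH formation kinetics: reaction with 30 uM PGE2 and 1 mM NAD+ (final), 20 nM enzyme, Tris-HCl pH 8 with Tween 20, after 15 min compound preincubation at room temperature. Fluorescence change, last versus first of five reads.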
# * marks the source's active call; other numbers are inactive results; ? = inconclusive; nt = no result given; [ ] = remark or other dose. In the library only some 9.2% were active in any assay of this set; here they are far more common. Unless noted, calls follow the shape of the dose curve; as a rule, active = well fitted inhibition curve with a large enough effect (not every such curve was filed as active); inconclusive = small, poorly fitted or top-dose-only effect, or another doubt; inactive = no such curve, though single readings can be large or run the other way. Potency is read from the fitted curve at half-maximal effect.
SMILES,Lamin A splicing,HTT cytoprotect,HttQ103 aggreg,JMJD2E inh,ALDH1A1 block,HPGD inh
O=C(NCc1ccccc1)C(c1ccc(F)cc1)N(Cc1ccc2c(c1)OCO2)C(=O)Cn1nnc(-c2cccs2)n1 (stereo not drawn),-3%,-6%[1.9 µM],-16%,7%,25µM*,-4%
COc1ccc(CCNC2CC(=O)N(CCc3ccc(OC)c(OC)c3)C2=O)cc1 (stereo not drawn),15%,-10%,-2%,1%,18µM*,-10%
CC#CCN1c2ccccc2[C@]23C[C@@H](C(=O)OC)N(S(=O)(=O)c4cccs4)C2=NC(C(=O)OC)=C(C(=O)OC)[C@H]13,-5%[9.22 µM],-19%[10 µM],nt,1%[11.4 µM],4%[13.5 µM],1%
C=C(C)CSc1nc2ccccc2[nH]1,4%,nt,-22%,2%,3%,?
CCOc1ccc(Nc2nc3cc(S(=O)(=O)N(CC)CC)ccc3o2)cc1,?,-15%,6%,-13%,3.2µM*,3.5µM*
O=C(CSCc1ccc([N+](=O)[O-])cc1)NC1CC1,-1%,13%[10 µM],2%,9%,6%,0%
Clc1ccc(-c2nc(/C=N/N3CCOCC3)c3ccccn23)cc1,-20%[46 µM],2%,-8%,?,?,nt
CC1CC1C(=O)OCC(=O)NCc1ccccc1Cl (stereo not drawn),-12%,1%[10 µM],-14%,-1%,?,-16%
COc1ccccc1OCC(=O)N(Cc1ccc(Cl)cc1)CC1CCCO1 (stereo not drawn),1%[46 µM],nt,nt,nt,nt,nt
CC1(C)CC(=O)c2sc(NC(=O)c3ccccc3)nc2C1,nt,-65%[10 µM],8%,3%,2.8µM*,nt
COC(=O)[C@@H]1C[C@H]1[C@@H](NC(=O)c1cccnc1)c1ccccc1,nt,-7%,nt,6%,3%,-3%
Fc1ccc(C2=NNC(=NCc3ccccc3)SC2)cc1F,nt,?,-6%,-25%,?,nt
COc1ccc(NC(=O)C2CCCN(c3c4c(nc5ncnn35)CCC4)C2)cc1OC (stereo not drawn),?,-12%,15%,-2%,2%,-8%
CSCCC(NC(=O)c1ccccc1)C(=O)N/N=C(\C)c1ccccc1 (stereo not drawn),-3%,31%[1.9 µM],2%,-2%,21%,2%
Cc1ccc(/C=C2\C(=O)Nc3ccccc32)o1,?,-2%[1.9 µM],3%,2%,7.9µM*,-23%
COc1cccc(N2CCN(c3ncnc4c3cnn4-c3ccc(C)cc3C)CC2)c1,?,-124%,22µM*,?,?,?
COc1cc(/C=N/NS(=O)(=O)c2ccc(C(C)(C)C)cc2)cc([N+](=O)[O-])c1O,nt,-15%[10 µM],-3%[9.22 µM],-2%,7.9µM*,nt
Cc1ccccc1-n1c(=O)cc(NCc2ccc3c(c2)OCO3)[nH]c1=O,?,-11%[10 µM],-2%,1%,14µM*,-23%
Cc1ccc(SCc2[nH]nc3c2C(c2cccnc2)C(C#N)=C(N)O3)cc1 (stereo not drawn),1%,-8%,7%,8%,?,-24%
Cc1cccc(NC(=O)CSc2nc3[nH]ncc3c(=O)n2-c2ccccc2)c1,3%,nt,-2%,-15%,4.5µM*,-11%
Cc1[nH]c(=S)c(C#N)c(C)c1C(=O)Nc1ccccc1,7%,-18%,8%,?,?,22µM*
CCCN1Cc2cccc(C(=O)NC(CC(=O)OCC)c3ccc(OC(C)C)cc3)c2C1=O (stereo not drawn),nt,-4%,1%,-11%,?,nt
COCCN(CCOC)C(=O)c1cc2sc3ccccc3c2s1,0%,-10%,-20%,?,?,?
Cc1csc2c(SCC(=O)NNC(=O)C(Cl)Cl)ncnc12,6%[46 µM],3%[10 µM],9%[9.22 µM],13%,28µM*,nt
CCN(Cc1ccncc1)Cc1nc(Cc2ccccc2Cl)no1,-6%[46 µM],-12%,18µM*,6%,-1%,nt
SMILES,Lamin A splicing,HTT cytoprotect,HttQ103 aggreg,JMJD2E inh,ALDH1A1 block,HPGD inh
CC(=O)c1c(COC(=O)c2ccccc2)nc2ccccc2[n+]1[O-],-5%,-12%,-8%,-4%,?,14µM*
CN(C)c1ccc(/C=C2\CCC/C(=C\c3ccccc3)C2=O)cc1,?,17%[10 µM],19%,-8%,13µM*,-11%
Cc1ccc(C)c(Cn2c(O)c(N=NC(=S)Nc3ccccc3F)c3ccccc32)c1,nt,7%,-29%,-4%,13µM*,nt
O=C(CCNc1ccccc1)c1cccc([N+](=O)[O-])c1,-7%,-6%,-3%,6%,?,nt
CN(CCCNC(=O)c1cc2c(Cl)nc3ccccc3c2s1)Cc1ccccc1,?,-67%,?,-28%,28µM*,nt
CC(=O)OC[C@@H]1O[C@@H](O/N=C2/C[C@@H](O)[C@@H](O)[C@@H]3[C@@H]4C(=O)N(C[C@@H]5CCCO5)C(=O)[C@H]4CC[C@H]23)[C@H](OC(C)=O)[C@H](OC(C)=O)[C@@H]1OC(C)=O,nt,28%[10 µM],nt,nt,16%[13.5 µM],nt
COc1ccc(OCc2n[nH]c(=S)o2)cc1,7%,-2%,0%,17%,10µM*,?
CCOC(=O)C1=C(c2ccccc2)NC(=O)N(C(C)=O)C1c1cccc([N+](=O)[O-])c1 (stereo not drawn),?,-20%,-17%,-4%,-4%,nt
CCCC1CCc2c(sc(N)c2C(N)=O)C1 (stereo not drawn),-7%,-12%[10 µM],-14%,-14%,10µM*,-12%
O=C(NCc1ccco1)c1ccccc1NS(=O)(=O)c1ccc(Cl)s1,?,-18%,18µM*,-16%,?,-1%
CCOc1ccc2ncc(S(=O)(=O)c3ccc(C)cc3)c(N3CCC4(CC3)OCCO4)c2c1,?,-6%[10 µM],?,?,3.2µM*,nt
Cc1ccc(C)c(NC2=CC(=O)CC(C)(C)C2)c1C#N,?,8%,11%,-16%,13µM*,-11%
Clc1cccc(OCCN2CCOCC2)c1,5%,6%[10 µM],-8%,?,-11%,6%
Cc1nn(CC(=O)NCc2cccnc2)c(C)c1[N+](=O)[O-],16%[46 µM],?,16%,-6%,6%,nt
CCCNS(=O)(=O)c1ccc(CCC(=O)Nc2ccc3c(c2)OCCO3)cc1,?,nt,16%,-2%,10µM*,-13%
O=C(N[C@H](C(=O)O)c1ccccc1)C1CCC(Cn2cnc3ccccc3c2=O)CC1 (stereo partly drawn),nt,6%[10 µM],13%[9.22 µM],-11%,nt,nt
Cc1cc(C)nc(SCC(=O)Nc2ccc(N3CCOCC3)c(Cl)c2)n1,?,2%[1.9 µM],?,1%,22µM*,-7%
O=C(NCc1ccccc1)c1ccc(Cc2nc3ccccc3[nH]2)cc1,nt,nt,nt,nt,9%,-4%
COc1cc(C2NC(=S)NC3=C2CCc2ccccc23)cc(OC)c1OC (stereo not drawn),-9%,5%[10 µM],10%,-13%,?,-15%
CN(C)C(=O)OCC1COc2ccccc2O1 (stereo not drawn),nt,4%[10 µM],-3%[9.22 µM],4%,nt,nt
CN(Cc1ccco1)c1nc(-c2cccnc2)nc2ccccc12,?,4%,nt,nt,32µM*,nt
Cc1ccc(C(=O)O[C@@H](C(=O)O)[C@@H](OC(=O)c2ccc(C)cc2)C(=O)O)cc1 (tested in a mixture with another compound),nt,-21%[1.9 µM],nt,nt,nt,nt
N#Cc1cccc(S(=O)(=O)NCC(=O)OCC(=O)c2ccc[nH]2)c1,nt,nt,28%,6%,11%,nt
Cn1c(=O)c2c(c3ccccc31)OC(=O)CC2c1ccccc1 (stereo not drawn),5%[46 µM],nt,nt,nt,nt,nt
O=C(CCCCCn1c(SCc2ccncc2)nc2ccccc2c1=O)NCc1ccco1,-18%,19%[10 µM],17%,-26%,25µM*,18µM*
COc1ccc(NC(=O)C/C(C)=N/NC(=O)c2ccncc2)c([N+](=O)[O-])c1,nt,-72%,-15%,7%,3.5µM*,nt
CCc1ccc(OCc2n[nH]c(=S)n2Cc2ccccc2)cc1,nt,?,9%[9.22 µM],-3%,-4%,nt
COc1ccccc1CNc1ncncc1-c1ccoc1,?,4%,nt,?,25µM*,-23%
